From PubChem BioAssay (EPA / NIEHS)
Activity calls are given as the source filed them. Rule for the calls: active = hit-call score of the fitted dose curve at least 0.9, where 1 is the maximum; inactive = score below 0.9.

target: Transcriptional activator Myb (Homo sapiens) (UniProt P10242); experiment: ATG_Myb_CIS: Attagene CIS-FACTORIAL HepG2 Assay for human Myeloblastosis (Myb) Proto-Oncogene Transcription Factor (AID 2282986); settings: HepG2 Attagene CIS-FACTORIAL Myb reporter transcription; actives raise or lower the signal
Summary of the method: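 Using HepG2 liver cells bearing transiently transfected cis-promoter reporter constructs, the assay measures induction or loss of reporter mRNA after 24 hours of dosing. Detection used fluorescently labeled RT-PCR products separated by capillary electrophoresis.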

Transcriptional activator Myb (Homo sapiens), sequence (P10242 whole entry, looked up): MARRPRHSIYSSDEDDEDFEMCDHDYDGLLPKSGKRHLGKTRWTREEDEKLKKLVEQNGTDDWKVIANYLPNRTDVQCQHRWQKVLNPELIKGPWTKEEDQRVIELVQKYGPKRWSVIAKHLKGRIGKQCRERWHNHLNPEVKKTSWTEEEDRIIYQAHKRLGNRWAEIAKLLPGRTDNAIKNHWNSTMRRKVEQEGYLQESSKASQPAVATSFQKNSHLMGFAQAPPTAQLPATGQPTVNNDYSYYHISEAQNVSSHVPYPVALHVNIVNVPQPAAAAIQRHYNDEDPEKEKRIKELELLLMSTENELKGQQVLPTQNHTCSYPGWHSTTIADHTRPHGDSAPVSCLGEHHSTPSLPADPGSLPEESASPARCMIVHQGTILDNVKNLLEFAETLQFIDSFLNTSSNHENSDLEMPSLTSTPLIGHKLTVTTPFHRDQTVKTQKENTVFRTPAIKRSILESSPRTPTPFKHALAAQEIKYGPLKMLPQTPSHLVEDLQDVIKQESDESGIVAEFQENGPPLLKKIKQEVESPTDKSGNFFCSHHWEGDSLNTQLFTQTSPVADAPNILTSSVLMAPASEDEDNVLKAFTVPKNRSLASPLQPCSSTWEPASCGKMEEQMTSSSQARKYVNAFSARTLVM

Structure (SMILES) | outcome | AC50
O=[N+]([O-])c1cc(Cl)ccc1Cl | inactive | 
FC(F)(F)c1ccc(Cl)cc1 | inactive | 
CC(O)C(F)(F)C(F)(F)F (centres undefined) | inactive | 
Clc1ccc(Oc2ccccc2)cc1 | inactive | 
O=C(O)C(F)(F)C(F)(F)C(=O)O | inactive | 
O=S1(=O)OCC2C(CO1)C1(Cl)C(Cl)=C(Cl)C2(Cl)C1(Cl)Cl (centres undefined) | inactive | 
CNC(=O)Oc1ccc(N(C)C)c(C)c1 | inactive | 
O=c1[nH]c2ccccc2c(=O)o1 | inactive | 
O=NN1CCCC1 | inactive | 
COC(N)=O | inactive | 
c1ccc(OP(Oc2ccccc2)Oc2ccccc2)cc1 | inactive | 
CC(C)CBr | inactive | 
CCCCc1ccc(O)cc1 | inactive | 
OCC(F)(F)OC(F)(F)C(F)(F)OC(F)(F)C(F)(F)OC(F)(F)F | inactive | 
NNC(N)=S | inactive | 
C/C(=N\NC(=O)Nc1cc(F)cc(F)c1)c1ncccc1C(=O)O | inactive | 
CC(O)C#N (centres undefined) | inactive | 
N#C/C=C/c1ccccc1 | inactive | 
CC(=O)CCc1ccc2c(c1)OCO2 | inactive | 
C=CC(=O)OCC(F)(F)C(F)F | inactive | 

Structure (SMILES) | outcome | AC50
O=S(=O)(F)C(F)(F)C(F)(F)C(F)(F)C(F)(F)C(F)(F)C(F)(F)C(F)(F)C(F)(F)F | inactive | 
Oc1ccccc1Br | inactive | 
CC1=C(C(=O)Nc2ccccc2)S(=O)(=O)CCO1 | inactive | 
O=S(=O)(c1ccc(O)cc1)c1ccc(O)cc1 | inactive | 
Cc1ccc(C(=O)Cl)cc1 | inactive | 
CCN(CC)C1CCCCC1 | inactive | 
Cc1cc(C)c(C(=O)P(=O)(c2ccccc2)c2ccccc2)c(C)c1 |  | 62.4 µM (active)
CC1(C)CN=C(NN=C(/C=C/c2ccc(C(F)(F)F)cc2)/C=C/c2ccc(C(F)(F)F)cc2)NC1 | inactive | 
O=C(CBr)OCc1ccccc1 | inactive | 
N#Cc1ccc(O)cc1 | inactive | 
CO/N=C(/C(=O)OC)c1ccccc1COc1ccccc1C | inactive | 
O=P(OCC(Br)CBr)(OCC(Br)CBr)OCC(Br)CBr (centres undefined) | inactive | 
Oc1ccc(I)cc1 | inactive | 
CCCCN(CC)C(=O)SCCC | inactive | 
Cn1[nH]nnc1=S | inactive | 
CC(=O)c1ccc(-c2ccccc2)cc1 | inactive | 
C=C(C)C(=O)OCC1CO1 (centres undefined) | inactive | 
CCCCCCCc1ccc(O)cc1 | inactive | 
COC(=O)C(F)(F)C(F)(F)OC(F)(C(F)(F)F)C(F)(F)OC(F)=C(F)F (centres undefined) | inactive | 
